G9a block = qHTS Assay for Inhibitors of Histone Lysine Methyltransferase G9a; Histone-lysine N-methyltransferase EHMT2 (Homo sapiens), Q96KQ7; G9a H3K9 monomethylation, AlphaScreen, 2 h; Potency, µM (series often up to 102 µM), actives largely listed as inhibitors; actives 8.8% (n = 350,000); AID 504332, 2011; note: nearly all actives have a fitted effect of over 75% in size
Target sequence (Q96KQ7 913-1193 limits assumed): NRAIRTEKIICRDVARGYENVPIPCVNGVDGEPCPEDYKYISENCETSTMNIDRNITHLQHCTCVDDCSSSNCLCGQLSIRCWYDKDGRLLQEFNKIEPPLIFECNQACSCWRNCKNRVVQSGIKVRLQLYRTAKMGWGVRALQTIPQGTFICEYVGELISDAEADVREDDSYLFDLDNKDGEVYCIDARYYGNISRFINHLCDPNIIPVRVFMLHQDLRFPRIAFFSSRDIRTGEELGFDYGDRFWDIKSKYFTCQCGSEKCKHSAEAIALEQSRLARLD
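AlphaScreen read-out: biotin-H3K9 peptide (500 nM) methylation by 20 nM enzyme with 20 uM SAM, 2 h at room temperature after 15 min compound preincubation; anti-monomethyl H3K9 antibody plus donor/acceptor beads, 10 min dark.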
MmCpn inh = Inhibitors of TCP-1 ring complex (TRiC) of Methanococcus maripaludis (MmCpn): qHTS | Potency, µM (titrated, usually from 76.9 µM), actives largely listed as inhibitors | Chaperonin Mm-Cpn (Methanococcus maripaludis) | actives 0.031% (n = 330,000) | purified Mm-Cpn ATPase, ADP Transcreener TR-FRET; note: nearly all actives have a fitted effect of over 80% in size
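ATPase turnover read by TR-FRET ADP competition (Eu cryptate antibody/ADP-d2, 665/590 nm): 10uM ATP final, 25nM Mm-CPN final, 30 min 37degC after 10-min compound preincubation, pH 7.4 Tris/KCl/MgCl2/DTT buffer.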
Sfp inh = qHTS Assay for Inhibitors of Bacillus subtilis Sfp phosphopantetheinyl transferase (PPTase) | 4'-phosphopantetheinyl transferase ffp (Bacillus subtilis), Q9F4F7 | Biochemical Sfp PPTase activity, qHTS | Potency, µM, usual class: inhibitors | actives 3.5% (n = 310,000);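 note: the enzyme is Sfp with the accession as filed and its product quenches rhodamine fluorescence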
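Step 1, compound plus 15 nM Sfp-PPTase, 15 min, room temperature. Step 2, add rhodamine-CoA (5 uM) and BHQ-2-YbbR (12.5 uM). Step 3, read 525/598 nm fluorescence at 0 and 30 min.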
PLK1 PBD inh = qHTS for Inhibitors of PLK1-PDB (polo-like kinase 1 - polo-box domain): Primary Screen | Serine/threonine-protein kinase PLK1 (Homo sapiens), P53350 | AID 720504, 2013 | Plk1 PBD binding of FITC phosphopeptide, fluorescence polarization | Potency, µM, hits mostly inhibitors | actives 2.8% (n = 360,000); note: series mostly up to about 57 µM; nearly all actives have a fitted effect of over 65% in size
CCT modulator = High-Throughput Screening for Modulators of Cytosolic Chaperonin Activity; actives 0.3% (n = 360,000); activity change, % (no concentration beside the values), hits read low; purified chaperonin ATPase assay, HTRF ADP detection, 30 min; in the data active = activity change below about -30%
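TRiC (40 or 20 nM final, by batch activity) in 30 mM Tris pH 7.4, 100 mM KCl, 5 mM MgCl2, 1 mM DTT was treated with compound at 76 uM single dose, then 10 uM ATP, 30 min at 37 °C. ADP was read by HTRF Transcreener.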
VDR inhibitor = Inhibitors of the vitamin D receptor (VDR): qHTS; Vitamin D3 receptor (Homo sapiens), P11473; VDR-SRC2-3 peptide fluorescence polarization, 2 h; Potency, µM, actives largely listed as inhibitors; actives 0.93% (n = 400,000); AID 504847, 2011
Target sequence (P11473 whole entry, looked up): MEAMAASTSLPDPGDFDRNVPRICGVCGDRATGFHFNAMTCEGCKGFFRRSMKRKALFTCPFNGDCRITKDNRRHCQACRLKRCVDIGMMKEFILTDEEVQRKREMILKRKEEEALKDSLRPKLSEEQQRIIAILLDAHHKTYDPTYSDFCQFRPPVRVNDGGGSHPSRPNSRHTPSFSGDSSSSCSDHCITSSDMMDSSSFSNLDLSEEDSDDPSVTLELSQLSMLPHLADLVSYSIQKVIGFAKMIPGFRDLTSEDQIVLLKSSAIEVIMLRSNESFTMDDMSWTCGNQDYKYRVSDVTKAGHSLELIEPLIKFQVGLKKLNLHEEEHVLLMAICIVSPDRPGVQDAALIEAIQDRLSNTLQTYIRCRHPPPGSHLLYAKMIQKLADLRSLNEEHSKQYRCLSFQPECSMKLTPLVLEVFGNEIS
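Two reagent solutions held at 4 deg C in the dark were dispensed, compounds pinned at 23 nl, and the mixture incubated 2 h at room temperature. Read-out: fluorescence polarization of VDR–SRC2-3 peptide binding.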
Of the large screens only hits and unclear results are named; the others gave an inactive call. The list is not random: actives were taken first. Their share in the collection is about 10%. Unless noted, calls come from the whole dose curve; as a rule, active = well fitted curve in the direction sought with a large enough effect; inconclusive = small, poorly fitted or top-dose-only effect, or another doubt; inactive = no such curve, though single readings can be large; an effect the other way counts as inactive or inconclusive.

Cc1cc(C)cc(NC(=O)CSc2nc(N)c(NC(=O)c3cccs3)c(=O)[nH]2)c1	G9a block 11µM
C/C(N)=C(/C#N)C(=O)CSc1ncnc2ccccc12	PLK1 PBD inh 27µM
Cc1csc(SCC(=O)NC(=O)NC(C)(C)C)n1	none
COc1cc2c(cc1OC)n(CC(=O)c1ccc(C)cc1C)c(=O)n1nc(CCn3nc(C)cc3C)nc21	none (no result: MmCpn inh, Sfp inh, PLK1 PBD inh, CCT modulator)
COc1cccc(N2CCN(C(=O)/C=C/c3ccco3)CC2)c1	G9a block 28µM, Sfp inh 8.9µM
O=C(OCc1ccco1)c1ccc2c(c1)N(Cc1ccc([N+](=O)[O-])cc1)C(=O)c1ccccc1S2	none (no result: MmCpn inh, Sfp inh, PLK1 PBD inh, CCT modulator)
CCc1ccc2c(c1)C(NC(C)=O)C(=O)N2CCN1CCOCC1 (configuration not stated)	G9a block 28µM, MmCpn inh inconclusive, Sfp inh inconclusive, VDR inhibitor inconclusive
CC(C)NC(=O)NC(=O)CSc1ccc(S(=O)(=O)N2CCOCC2)cn1	G9a block 45µM (no result: Sfp inh)
O=C(CCOc1ccccc1)N1CCN(c2ccc(O)cc2)CC1	G9a block inconclusive, Sfp inh 50µM
Cc1nc([N+](=O)[O-])c(C(=O)OCc2cccc(Br)c2)n1C	G9a block 50µM
COc1ccc(Br)cc1C1C2C=CCCC2(C)C(=O)N1Cc1ccccc1 (configuration not stated)	none (no result: G9a block, MmCpn inh, PLK1 PBD inh, CCT modulator)
COC(=O)c1c(NC(=O)COc2ccc(C)cc2Br)sc2c1CCCC2	none (no result: MmCpn inh, Sfp inh, PLK1 PBD inh, CCT modulator)
O=C(CNC(=O)c1ccccc1)Oc1cccc(Cl)c1	PLK1 PBD inh 7.5µM (no result: G9a block, MmCpn inh, Sfp inh)
COc1ccccc1OCCNc1nc2c(c(=O)n(C)c(=O)n2C)n1C	PLK1 PBD inh 19µM, VDR inhibitor inconclusive
Cc1ccc(NC(=O)c2sc(-n3nc(C)c(Cc4ccc5c(c4)OCO5)c3C)nc2C)cc1C	none (no result: MmCpn inh, Sfp inh, PLK1 PBD inh, CCT modulator)
Fc1ccccc1Nc1n[nH]c(=S)s1	G9a block 2.8µM, Sfp inh 50µM, PLK1 PBD inh 30µM
N[C@H](Cc1cc(I)c(Oc2cc(I)c(O)c(I)c2)c(I)c1)C(=O)O	none (no result: MmCpn inh, PLK1 PBD inh, CCT modulator)
O=C(CCn1c(=O)c2ccccc2n(Cc2cccc(F)c2)c1=O)NCc1ccc2c(c1)OCO2	none (no result: MmCpn inh, Sfp inh, PLK1 PBD inh, CCT modulator)
CC(C)(C)C(=O)NC(CC(=O)O)c1ccccc1 (configuration not stated)	G9a block 50µM
COCC(=O)Nc1sc2c(c1C(=O)OC)CCCC2	none
COC(=O)c1sc(-c2ccc(C(C)(C)C)cc2)cc1NC(=O)c1ccccc1C(=O)O	PLK1 PBD inh 21µM, VDR inhibitor inconclusive
N#C/C(=C\c1ccc(N2CCCCC2)o1)C(N)=O	G9a block 28µM
O=C(NC1CCSc2ccccc21)c1ccccc1F (configuration not stated)	none (no result: G9a block)
O=C(O)c1cccc(-n2c(O)c(C=C3N=c4ccccc4=N3)sc2=S)c1	G9a block 50.1µM
CCN(CC)CCNC(=O)c1c(C)oc2ncnc(N3CCOCC3)c12	none (no result: MmCpn inh, Sfp inh, PLK1 PBD inh, CCT modulator)
COc1cc(CNCCc2ccccc2)cc(Cl)c1OCc1ccccc1	Sfp inh 32µM
CC(C)c1cccc(-c2ccc3c(c2)S(=O)(=O)c2cccc(C(=O)O)c2C3=O)c1	PLK1 PBD inh inconclusive (no result: Sfp inh)
NC(=O)c1cc[n+](CC2=C(C(=O)[O-])N3C(=O)[C@@H](NC(=O)Cc4cccs4)[C@@H]3SC2)cc1	G9a block 7.94µM, VDR inhibitor 15.8µM (no result: MmCpn inh, PLK1 PBD inh, CCT modulator)
CCOc1ccc(C(=O)Nc2ccc3nc(Nc4cccc(C(F)(F)F)c4)cc(C)c3c2)cc1OCC	none (no result: MmCpn inh, Sfp inh, PLK1 PBD inh, CCT modulator)
Clc1ccc(-c2nnc(-c3ccco3)nc2N2CCCCC2)cc1	G9a block 10µM, MmCpn inh inconclusive, Sfp inh inconclusive, PLK1 PBD inh inconclusive
COC(=O)c1sccc1Oc1ccc(F)cc1[N+](=O)[O-]	none
Clc1ccc(CSc2nnc(-c3cccnc3)n2Cc2ccco2)c(Cl)c1	G9a block 35.5µM, Sfp inh 35.5µM
O=C(O)C1C2C=CC(O2)C1C(=O)Nc1ccc(S(=O)(=O)N2CCc3ccccc32)cc1 (configuration not stated)	G9a block 11µM
CCOc1ccccc1NC(=O)N1CCC2(CC1)Oc1ccccc1C(=O)N2Cc1ccccc1F	none (no result: MmCpn inh, Sfp inh, PLK1 PBD inh, CCT modulator)
Cc1cc(C)nc(NNS(=O)(=O)c2ccc(Cl)cc2)n1	none (no result: G9a block, Sfp inh)
COc1ccc(NC(=O)C2CCCN2C(=O)OCc2ccccc2)cc1 (configuration not stated)	none
CCCCC(=Nc1ccc(N)cc1)C1=C(O)C(C(=O)OC)C(C)(C)CC1=O (configuration not stated)	G9a block 1µM, VDR inhibitor inconclusive
CN(Cc1ccco1)c1cc(-c2cccc(C#N)c2)ncn1	VDR inhibitor inconclusive (no result: MmCpn inh, PLK1 PBD inh, CCT modulator)
CCOC(=O)c1c(C)[nH]c(C)c1S(=O)(=O)N1CCC(C(=O)Nc2ccc(F)cc2F)CC1	none (no result: MmCpn inh, Sfp inh, PLK1 PBD inh, CCT modulator)
Cn1c2c(c(=O)n(C)c1=O)C(c1ccccc1Cl)C(C#N)=C(N)O2 (configuration not stated)	G9a block 25µM, PLK1 PBD inh inconclusive
O=C1NC2C3CC(c4ccccc43)C12 (configuration not stated)	none (no result: G9a block, MmCpn inh, Sfp inh, VDR inhibitor)
CCOC(=O)c1c(C)[nH]c(C(=O)COC(=O)/C=C/c2cccc(OC)c2OC)c1C	none
N#Cc1c(-c2ccccc2)nc(SCC(=O)Nc2ccccc2)[nH]c1=O	G9a block inconclusive
C(=C\c1ccco1)/c1nc2ccccc2[nH]1	Sfp inh 39.8µM (no result: G9a block)
O=C(C1CCCN(Cc2ccccc2)C1)N1CCCCC1 (configuration not stated)	G9a block 13µM, Sfp inh inconclusive
